About 83,000 compounds went through this panel and 20% of them were active in at least one assay; those are over-represented in the sample as a whole.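 Note: values are percent growth. 100 is the growth of untreated cells, values between 100 and 0 indicate rising inhibition; between -100 and 0 indicates cell death.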 Activity calls are given as the source filed them. How the source made its calls: active means growth percent below 10; inactive means the rest.
Columns and labels:
Assay in all cases: NCI-60 one-dose screen, 48 h (100 = growth as untreated, 0 = no growth, -100 = all killed)
HCT-15 colon = conditions: 10 µM unless noted
HT29 colon = conditions: 10 µM unless noted
SNB-75 CNS = conditions: 10 µM unless noted
SNB-19 CNS = conditions: 10 µM unless noted
U251 CNS = conditions: 10 µM unless noted
PC-3 prostate = conditions: 10 µM unless noted
SK-MEL-5 melanoma = conditions: 10 µM unless noted
UACC-62 melanoma = conditions: 10 µM unless noted
LOX IMVI melanoma = conditions: 10 µM
SK-MEL-28 melanoma = conditions: 10 µM unless noted
SK-MEL-2 melanoma = conditions: 10 µM unless noted
EKVX NSCLC = conditions: 10 µM unless noted
SN12C renal = conditions: 10 µM unless noted
UO-31 renal = conditions: 10 µM unless noted
TK-10 renal = conditions: 10 µM unless noted
ACHN renal = conditions: 10 µM unless noted
CAKI-1 renal = conditions: 10 µM unless noted
A498 renal = conditions: 10 µM unless noted
CCRF-CEM leukemia = conditions: 10 µM unless noted
MOLT-4 leukemia = conditions: 10 µM unless noted

Measured: growth

COc1ccc2[nH]cc(-c3nnc(N)nc3-c3cn(C)c4ncc(Br)cc34)c2c1
inactive: HCT-15 colon 68.5% | HT29 colon 82.6% | SNB-75 CNS 31.7% | SNB-19 CNS 69.6% | U251 CNS 75.1% | PC-3 prostate 72.9% | SK-MEL-5 melanoma 85.7% | UACC-62 melanoma 68.5% | LOX IMVI melanoma 71.9% | SK-MEL-28 melanoma 54% | SK-MEL-2 melanoma 61.1% | EKVX NSCLC 88.7% | SN12C renal 60.2% | UO-31 renal 49.4% | TK-10 renal 46.3% | ACHN renal 50.8% | CAKI-1 renal 43.9% | A498 renal 45.5% | CCRF-CEM leukemia 66.8% | MOLT-4 leukemia 56.6%

COc1cc(C2CC(c3ccc(S(=O)(=O)NCCNc4nc(Nc5ccc(F)cc5)nc(N(C)C)n4)cc3)=Nc3c(N)nc(N)nc3N2)cc(OC)c1OC (stereo not given)
inactive: HCT-15 colon 92.5% | HT29 colon 96.5% | SNB-75 CNS 82.8% | SNB-19 CNS 67.5% | U251 CNS 69.6% | PC-3 prostate 86.3% | SK-MEL-5 melanoma 64.2% | UACC-62 melanoma 76.4% | LOX IMVI melanoma 66.9% | SK-MEL-28 melanoma 88.1% | SK-MEL-2 melanoma 90.8% | EKVX NSCLC 87.3% | SN12C renal 83.9% | UO-31 renal 86.1% | TK-10 renal 95.4% | ACHN renal 96.8% | CAKI-1 renal 90.4% | A498 renal 86.8% | CCRF-CEM leukemia 33.8% | MOLT-4 leukemia 34.4%

COC(=O)/C=C/c1cccc2c1C(=O)NC(C)(c1cc3cc4ccccc4cc3oc1=O)N2 (stereo not given)
inactive: HCT-15 colon 54.6% | HT29 colon 32.9% | SNB-75 CNS 61.8% | SNB-19 CNS 49.7% | U251 CNS 43.8% | PC-3 prostate 38.9% | SK-MEL-5 melanoma 79.5% | UACC-62 melanoma 49.2% | SK-MEL-28 melanoma 58% | SK-MEL-2 melanoma 79.4% | EKVX NSCLC 67.5% | SN12C renal 35.1% | UO-31 renal 65.4% | TK-10 renal 99.7% | ACHN renal 40.1% | CAKI-1 renal 61.9% | A498 renal 90.6% | CCRF-CEM leukemia 53% | MOLT-4 leukemia 58.7%
active: LOX IMVI melanoma 6.32%

COc1cc(/C=C2\C(=N)N=C(SCc3nc4ccccc4[nH]3)NC2=O)ccc1O
inactive: HCT-15 colon 96.3% | HT29 colon 110% | SNB-75 CNS 102% | SNB-19 CNS 104% | U251 CNS 105% | PC-3 prostate 94.2% | SK-MEL-5 melanoma 98.5% | UACC-62 melanoma 89% | LOX IMVI melanoma 88% | SK-MEL-28 melanoma 110% | SK-MEL-2 melanoma 105% | EKVX NSCLC 101% | SN12C renal 103% | UO-31 renal 64.2% | TK-10 renal 155% | ACHN renal 98.1% | CAKI-1 renal 86% | A498 renal 113% | CCRF-CEM leukemia 99.4% | MOLT-4 leukemia 99.2%

COc1ccc2c(c1)c(-c1cc(N)n3nc(-c4cn(C)c5ccccc45)cc3n1)cn2C
active: HCT-15 colon -80.1% | HT29 colon -64.6% | SNB-75 CNS -66.3% | SNB-19 CNS 4.07% | U251 CNS -80% | PC-3 prostate -20.5% | SK-MEL-5 melanoma -58.3% | UACC-62 melanoma -58.4% | LOX IMVI melanoma -87.1% | SK-MEL-28 melanoma -92.2% | SK-MEL-2 melanoma -92.4% | EKVX NSCLC -63.1% | SN12C renal -59.6% | UO-31 renal -88.3% | TK-10 renal -79% | ACHN renal -98.7% | CAKI-1 renal -77.4% | A498 renal -20.3% | CCRF-CEM leukemia -24.3% | MOLT-4 leukemia 0.804%

CC(=O)c1c(N)c(C#N)cn1-c1ccc(Cl)cc1Cl
inactive: HCT-15 colon 99.5% | HT29 colon 106% | SNB-75 CNS 90.5% | SNB-19 CNS 102% | U251 CNS 98% | PC-3 prostate 90.8% | SK-MEL-5 melanoma 98.8% | UACC-62 melanoma 80.8% | LOX IMVI melanoma 99.2% | SK-MEL-28 melanoma 106% | SK-MEL-2 melanoma 90.4% | EKVX NSCLC 93.8% | SN12C renal 100% | UO-31 renal 68.4% | TK-10 renal 160% | ACHN renal 102% | CAKI-1 renal 97.1% | A498 renal 112% | CCRF-CEM leukemia 99.3% | MOLT-4 leukemia 102%

CC1(C)CC[C@]2(C(=O)O)CC[C@]3(C)C(=CCC4[C@@]5(C)C[C@@H](O)[C@@H]6OC(c7ccc(F)cc7)OC[C@@]6(C)C5CC[C@]43C)C2C1 (stereo not given in full)
inactive: HCT-15 colon 13.4% | HT29 colon 25.4% | SNB-75 CNS 82.3% | SNB-19 CNS 34.9% | U251 CNS 14.7% | PC-3 prostate 17.6% | SK-MEL-5 melanoma 17.2% | UACC-62 melanoma 45.5% | LOX IMVI melanoma 19.9% | SK-MEL-28 melanoma 53.9% | SK-MEL-2 melanoma 18.1% | EKVX NSCLC 20.5% | SN12C renal 31.8% | UO-31 renal 25.6% | TK-10 renal 26.9% | ACHN renal 13.3% | CAKI-1 renal 33.6% | A498 renal 46.8% | CCRF-CEM leukemia 14.6%
active: MOLT-4 leukemia 8.69%
